Results taken from article PMC4336329 (PLoS ONE, 2015).
In all, about 310,000 compounds went through this assay and about 14,000 (4.5%) showed an effect of 50% or more. The effect is printed as a negative number. The sample holds strong results, similar compounds and a random draw of the others, so the mix is not that of the screen.

The molecules below were run against human ether-à-go-go-related gene (hERG) potassium channel (human, UniProt Q12809) (assay: primary screen, population patch clamp on CHO cells stably expressing hERG; higher = less effect of the substance).
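Also: peak tail current of the secondary pulse compared with the same well before compound.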

Sequence of human ether-à-go-go-related gene (hERG) potassium channel (Q12809 whole entry, looked up): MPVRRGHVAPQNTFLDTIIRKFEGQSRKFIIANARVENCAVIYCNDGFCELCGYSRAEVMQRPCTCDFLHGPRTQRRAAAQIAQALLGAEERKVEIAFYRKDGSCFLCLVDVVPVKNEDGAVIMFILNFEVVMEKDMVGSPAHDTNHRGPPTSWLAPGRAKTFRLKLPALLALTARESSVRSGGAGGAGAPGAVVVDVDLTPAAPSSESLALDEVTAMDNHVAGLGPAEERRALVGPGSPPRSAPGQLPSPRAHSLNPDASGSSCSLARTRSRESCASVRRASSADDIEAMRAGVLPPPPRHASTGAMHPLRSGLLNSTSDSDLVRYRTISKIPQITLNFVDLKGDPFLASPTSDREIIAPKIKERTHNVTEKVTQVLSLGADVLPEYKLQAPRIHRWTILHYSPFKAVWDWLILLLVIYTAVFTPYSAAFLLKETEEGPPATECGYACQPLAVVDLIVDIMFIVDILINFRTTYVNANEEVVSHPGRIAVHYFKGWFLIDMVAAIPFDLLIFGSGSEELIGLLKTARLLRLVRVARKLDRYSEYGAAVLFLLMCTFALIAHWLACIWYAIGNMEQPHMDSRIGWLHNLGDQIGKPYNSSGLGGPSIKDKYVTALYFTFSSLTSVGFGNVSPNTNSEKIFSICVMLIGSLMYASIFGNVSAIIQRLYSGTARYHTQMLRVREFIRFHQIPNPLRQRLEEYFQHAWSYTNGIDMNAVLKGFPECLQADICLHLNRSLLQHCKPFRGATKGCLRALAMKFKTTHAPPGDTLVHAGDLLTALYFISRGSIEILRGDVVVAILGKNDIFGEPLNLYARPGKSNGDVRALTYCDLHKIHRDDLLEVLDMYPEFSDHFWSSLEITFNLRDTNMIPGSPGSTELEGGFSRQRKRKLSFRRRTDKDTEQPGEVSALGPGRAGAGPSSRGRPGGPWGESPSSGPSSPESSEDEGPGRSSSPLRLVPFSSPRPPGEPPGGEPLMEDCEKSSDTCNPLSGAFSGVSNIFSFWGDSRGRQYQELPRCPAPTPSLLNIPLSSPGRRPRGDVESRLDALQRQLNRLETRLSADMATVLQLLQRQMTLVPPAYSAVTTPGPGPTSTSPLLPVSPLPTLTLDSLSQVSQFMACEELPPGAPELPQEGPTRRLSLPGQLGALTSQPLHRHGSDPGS

Going from `Cc1cc(=O)[nH]c2nnnn12` to `Cc1nn(-c2ccccc2)c(C)c1-c1nnc(C(F)(F)F)o1`, the “hERG current change (%, negative = inhibition) at 10uM” value falls from 4.44% to 2.32%.

Going from `O=C(Nc1cccc(F)c1)Nc1ccnn1C1CCN(C(=O)c2ccccn2)CC1` to `Cc1cc(C)n(-c2ccc(F)cc2CN2CCN(Cc3ccccc3)C(CCO)C2)n1` (centres unmarked), the “hERG current change (%, negative = inhibition) at 10uM” value falls from 14.2% to -37.2%.

Compared with `COc1cccc(N=C2SC(C(=O)Nc3ccc(F)cc3)CC(=O)N2C)c1` (centres unmarked), `Cc1c(C(=O)Nc2ccc(OCc3ccccc3)cc2)cccc1[N+](=O)[O-]` is higher in “hERG current change (%, negative = inhibition) at 10uM” value: -11% for the first, -0.125% for the second.

First: CC(OC(=O)c1nn(C)c(=O)c2ccccc12)C(=O)Nc1ccc(S(N)(=O)=O)cc1 (centres unmarked)
Second: O=C(Cn1[nH]c(=O)c2ccccc2c1=O)OCC(=O)c1ccccc1Cl
The “hERG current change (%, negative = inhibition) at 10uM” value of the first is higher: 11.6% for the first, -0.463% for the second.

Going from `OCCC1CN(Cc2cc(F)ccc2F)CCN1CCCc1ccccc1` (centres unmarked) to `OCCC1CN(Cc2ccc(F)cc2)CCN1CCCc1ccccc1` (centres unmarked), the “hERG current change (%, negative = inhibition) at 10uM” value rises from -70.3% to -68.2%.

Compared with `OCCC1CN(Cc2ccc3c(c2)CCO3)CCN1Cc1ccc(F)cc1` (centres unmarked), `Cc1ccc(CN2CCN(Cc3ccc4c(c3)OCCO4)CC2CCO)cc1` (centres unmarked) is higher in “hERG current change (%, negative = inhibition) at 10uM” value: -72.9% for the first, -39.8% for the second.

First: COC(=O)c1ccc(CN2CCN(CCCc3ccccc3)C(CCO)C2)cc1 (centres unmarked)
Second: COC(=O)c1ccc(CN2CCN(Cc3ccccc3)C(CCO)C2)cc1 (centres unmarked)
The “hERG current change (%, negative = inhibition) at 10uM” value of the first is lower: -64.1% for the first, -16.5% for the second.

Going from `COC(=O)c1ccc(CN2CCN(CCC(C)C)C(CCO)C2)cc1` (centres unmarked) to `CC(C)CCN1CCN(Cc2ccc3nsnc3c2)CC1CCO` (centres unmarked), the “hERG current change (%, negative = inhibition) at 10uM” value falls from -25.7% to -42.6%.

Compared with `OCCC1CN(Cc2ccc3c(c2)CCO3)CCN1C1CCCC1` (centres unmarked), `CC(C)=CCN1CCN(Cc2ccc3nsnc3c2)CC1CCO` (centres unmarked) is lower in “hERG current change (%, negative = inhibition) at 10uM” value: -12.7% for the first, -19.4% for the second.

Going from `CCCCOC(=O)Nc1ccc(S(=O)(=O)Nc2ccc([N+](=O)[O-])cc2)cc1` to `COC(=O)c1ccc(OCCOc2ccc(C(=O)OC)cc2)cc1`, the “hERG current change (%, negative = inhibition) at 10uM” value falls from 9.83% to -14.3%.

Compared with `Cc1cc(C(=O)OCC(=O)c2cccs2)c2ccccc2n1`, `COc1cc2ccccc2cc1C(=O)OCC(=O)N(C)c1c(N)n(Cc2ccccc2)c(=O)[nH]c1=O` is lower in “hERG current change (%, negative = inhibition) at 10uM” value: 24.1% for the first, 3.29% for the second.

Compared with `O=c1[nH][nH]c(-c2ccccc2)c1C=Nc1ccc(Cl)cc1`, `Cc1nn(-c2ccc(F)cc2)c(C)c1CN1CCN(Cc2ccccc2)C(CCO)C1` (centres unmarked) is lower in “hERG current change (%, negative = inhibition) at 10uM” value: -23% for the first, -44.2% for the second.

First: Cc1ccc(C(=O)C2=C(O)C(=O)N(CCCN3CCOCC3)C23C(=O)N(C)c2ccccc23)o1 (centres unmarked)
Second: Cc1ccc(-c2c3c(=O)n(C)c(=O)n(C)c3cn2N2CCOCC2)cc1
The “hERG current change (%, negative = inhibition) at 10uM” value of the first is higher: 27.9% for the first, -40% for the second.

Compared with `CCn1cc(CN2CCN(CCc3ccccc3)C(CCO)C2)c(C)n1` (centres unmarked), `Cn1cc(CN2CCN(CCc3ccccc3)C(CCO)C2)cn1` (centres unmarked) is higher in “hERG current change (%, negative = inhibition) at 10uM” value: -31% for the first, 4.52% for the second.

First: Cc1nn(-c2ccc(F)cc2)c(C)c1CN1CCN(CCc2ccccc2)C(CCO)C1 (centres unmarked)
Second: Cc1nn(-c2ccc(F)cc2)c(C)c1CN1CCN(CCC(C)C)C(CCO)C1 (centres unmarked)
The “hERG current change (%, negative = inhibition) at 10uM” value of the first is lower: -67.5% for the first, -36.3% for the second.

Compared with `OCCC1CN(Cc2ccc3nsnc3c2)CCN1CCc1ccccc1` (centres unmarked), `OCCC1CN(Cc2cccc(F)c2F)CCN1CCc1ccccc1` (centres unmarked) is higher in “hERG current change (%, negative = inhibition) at 10uM” value: -82.2% for the first, -55.3% for the second.

First: CC(C)n1cc(CN2CCN(CCc3ccccc3)C(CCO)C2)cn1 (centres unmarked)
Second: Cl.c1ccc(OCCN2C3=NCCN3c3ccccc32)cc1
The “hERG current change (%, negative = inhibition) at 10uM” value of the first is higher: -53.4% for the first, -73.3% for the second.

Going from `O=C(O)c1cncc(C#Cc2ccccc2)c1` to `N/C(=N\OC(=O)CCCOc1ccccc1)c1ccccc1`, the “hERG current change (%, negative = inhibition) at 10uM” value rises from 1.39% to 7.28%.

Compared with `CC1CCCCN1S(=O)(=O)c1ccc(C(=O)N2CCOCC2)cc1` (centres unmarked), `COc1ccc(-c2c3c(=O)n(C)c(=O)n(C)c3cn2N2CCOCC2)cc1` is lower in “hERG current change (%, negative = inhibition) at 10uM” value: 16.8% for the first, -52.3% for the second.

First: C[Se]C[C@@H](N)C(=O)O.Cl
Second: N#C/C(=C/c1ccccc1)C(=O)OCC(=O)Nc1ccccc1[N+](=O)[O-]
The “hERG current change (%, negative = inhibition) at 10uM” value of the first is higher: 12.3% for the first, 8.46% for the second.

First: Cn1c(C(=O)NCCN2CCc3ccccc3C2)cc2c(=O)n(C)c3ccccc3c21
Second: Br.COC(=O)c1ccc(OCCN2C3=NCCN3c3ccccc32)cc1
The “hERG current change (%, negative = inhibition) at 10uM” value of the first is higher: -11.8% for the first, -68.7% for the second.

Compared with `Br.COC(=O)CN1C2=NCCCN2c2ccccc21`, `COC(=O)c1cc(C(=O)Nc2ccc(Cl)cn2)cc([N+](=O)[O-])c1` is lower in “hERG current change (%, negative = inhibition) at 10uM” value: -11.8% for the first, -19% for the second.

Compared with `CCN(CC)c1ccc(/C=N/NC(=O)c2ccc3nc[nH]c3c2)cc1`, `O=c1oc2cc(S(=O)(=O)NCCCO)ccc2c2ccc(S(=O)(=O)NCCCO)cc12` is higher in “hERG current change (%, negative = inhibition) at 10uM” value: -22% for the first, 16.1% for the second.

With `Cn1c(=O)c2c(-c3ccc(C(C)(C)C)cc3)n(N3CCOCC3)cc2n(C)c1=O` the “hERG current change (%, negative = inhibition) at 10uM” value was -26.7%.
